Reference: PubChem BioAssay
Values without a mark were called inactive. Entries that show only a call come without a potency. For some of these results: Potency and affinity values are given separately. Calls of active or inactive are those of the source. Unless noted, no rule for the calls is given here.

How the values were obtained:
[1] = antimalarial activity against Dd2 strain (AID 2302;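 active = growth inhibition above 50% at the single 2 µM test dose, taken to imply half-maximal potency below 2 µM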); details: P. falciparum Dd2 in RBCs, LDH growth readout, 72 h; at 2 µM; hits give high values
[2] = HepG2 cytotoxicity, primary screen, cytotoxicity control for P. falciparum antimalarial project, cell-based, ATP luminescence (AID 2303;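 active = inhibition above 50%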); details: HepG2 viability, 24-48 h, at 10 µM, hits give high values
[3] = target: L-lactate dehydrogenase (Plasmodium falciparum (isolate CDC / Honduras)) (UniProt Q27743); experiment: PfLDH activity inhibition – cell lysate, 3D7 strain, counter-screen for P. falciparum growth inhibition project (AID 2304); details: P. falciparum 3D7 crude extract, LDH APAD/NBT absorbance; at 2 µM; hits give high values
Sequence of L-lactate dehydrogenase (Plasmodium falciparum (isolate CDC / Honduras)) (Q27743 whole entry, looked up): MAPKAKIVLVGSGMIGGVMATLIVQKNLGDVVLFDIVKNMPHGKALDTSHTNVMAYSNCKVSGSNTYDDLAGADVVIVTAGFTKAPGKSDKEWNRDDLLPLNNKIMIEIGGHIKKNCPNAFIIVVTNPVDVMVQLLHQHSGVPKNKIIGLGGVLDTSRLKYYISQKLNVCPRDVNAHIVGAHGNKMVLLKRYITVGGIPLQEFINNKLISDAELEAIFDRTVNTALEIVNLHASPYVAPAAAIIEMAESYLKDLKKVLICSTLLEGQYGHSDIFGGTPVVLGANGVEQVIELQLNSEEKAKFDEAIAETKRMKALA

[4] = inhibition of 3D7 malaria parasite growth – strain 3D7 (AID 2306); details: P. falciparum 3D7 erythrocytic growth, LDH absorbance, 72 h; at 2 µM; hits give high values
[5] = target: Calcium-dependent protein kinase 1 (Plasmodium falciparum (isolate 3D7)) (UniProt P62344); experiment: PfCDPK1 kinase inhibitors, biochemical, TCAMS library (AID 1159585; cut-off not given, nearly all actives have IC50 up to about 0.98 µM;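 also: inhibitors leave more ATP so luminescence rises with inhibition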); details: recombinant PfCDPK1, Kinase-Glo ATP depletion luminescence
Sequence of Calcium-dependent protein kinase 1 (Plasmodium falciparum (isolate 3D7)) (P62344 whole entry, looked up): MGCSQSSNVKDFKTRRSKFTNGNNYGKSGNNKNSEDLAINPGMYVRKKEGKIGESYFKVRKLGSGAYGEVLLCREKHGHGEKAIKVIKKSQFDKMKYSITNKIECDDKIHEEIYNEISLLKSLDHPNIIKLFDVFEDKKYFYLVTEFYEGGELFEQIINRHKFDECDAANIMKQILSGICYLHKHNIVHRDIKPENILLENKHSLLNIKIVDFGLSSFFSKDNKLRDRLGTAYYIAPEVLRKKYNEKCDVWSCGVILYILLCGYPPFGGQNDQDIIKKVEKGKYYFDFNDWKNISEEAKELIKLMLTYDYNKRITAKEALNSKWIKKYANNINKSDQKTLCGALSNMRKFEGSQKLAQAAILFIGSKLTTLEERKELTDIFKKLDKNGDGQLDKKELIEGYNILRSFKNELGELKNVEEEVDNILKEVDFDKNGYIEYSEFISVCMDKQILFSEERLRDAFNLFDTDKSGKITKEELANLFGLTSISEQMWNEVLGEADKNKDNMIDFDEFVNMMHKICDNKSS

[6] = target: Plasmodium falciparum protein kinase 6 (PK6, PF3D7_1337100) (UniProt Q8IDW1); experiment: PfPK6 kinase inhibitors, biochemical, TCAMS library (AID 1159586); details: recombinant PfPK6, Kinase-Glo ATP depletion luminescence
Sequence of Plasmodium falciparum protein kinase 6 (PK6, PF3D7_1337100) (Q8IDW1 1-305): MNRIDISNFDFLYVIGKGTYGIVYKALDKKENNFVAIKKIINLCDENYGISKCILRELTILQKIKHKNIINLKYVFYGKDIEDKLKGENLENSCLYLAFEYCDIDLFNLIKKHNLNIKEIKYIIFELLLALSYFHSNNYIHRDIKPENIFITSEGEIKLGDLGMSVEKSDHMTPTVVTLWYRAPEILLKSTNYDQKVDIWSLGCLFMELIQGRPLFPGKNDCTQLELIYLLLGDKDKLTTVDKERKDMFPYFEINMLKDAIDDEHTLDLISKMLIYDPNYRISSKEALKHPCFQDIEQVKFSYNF

[7] = target: Protein kinase 7 (PK7), Plasmodium falciparum 3D7 (PF3D7_0213400) (UniProt Q7YTF7); experiment: inhibition of Plasmodium PK7 catalytic activity – biochemical, TCAMS antimalarial set, Kinase-Glo luminescence (AID 1159587); details: recombinant PfPK7, Kinase-Glo ATP depletion luminescence
Sequence of Protein kinase 7 (PK7), Plasmodium falciparum 3D7 (PF3D7_0213400) (Q7YTF7 1-343): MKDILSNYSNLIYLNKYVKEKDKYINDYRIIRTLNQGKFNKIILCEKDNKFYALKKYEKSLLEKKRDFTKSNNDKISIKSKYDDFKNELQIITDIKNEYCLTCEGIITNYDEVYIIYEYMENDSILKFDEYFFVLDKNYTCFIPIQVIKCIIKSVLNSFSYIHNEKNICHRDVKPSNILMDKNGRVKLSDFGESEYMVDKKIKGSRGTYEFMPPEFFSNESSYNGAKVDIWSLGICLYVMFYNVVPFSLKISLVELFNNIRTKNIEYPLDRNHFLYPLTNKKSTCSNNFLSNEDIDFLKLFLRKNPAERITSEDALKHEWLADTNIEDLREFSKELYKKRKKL

[8] = target: Calcium-dependent protein kinase 4 (Plasmodium falciparum (isolate 3D7)) (UniProt Q8IBS5); experiment: PfCDPK4 kinase inhibitors, biochemical, TCAMS library (AID 1159588; cut-off not given, nearly all actives have IC50 up to about 0.91 µM); details: recombinant PfCDPK4, Kinase-Glo ATP depletion luminescence
Sequence of Calcium-dependent protein kinase 4 (Plasmodium falciparum (isolate 3D7)) (Q8IBS5 whole entry, looked up): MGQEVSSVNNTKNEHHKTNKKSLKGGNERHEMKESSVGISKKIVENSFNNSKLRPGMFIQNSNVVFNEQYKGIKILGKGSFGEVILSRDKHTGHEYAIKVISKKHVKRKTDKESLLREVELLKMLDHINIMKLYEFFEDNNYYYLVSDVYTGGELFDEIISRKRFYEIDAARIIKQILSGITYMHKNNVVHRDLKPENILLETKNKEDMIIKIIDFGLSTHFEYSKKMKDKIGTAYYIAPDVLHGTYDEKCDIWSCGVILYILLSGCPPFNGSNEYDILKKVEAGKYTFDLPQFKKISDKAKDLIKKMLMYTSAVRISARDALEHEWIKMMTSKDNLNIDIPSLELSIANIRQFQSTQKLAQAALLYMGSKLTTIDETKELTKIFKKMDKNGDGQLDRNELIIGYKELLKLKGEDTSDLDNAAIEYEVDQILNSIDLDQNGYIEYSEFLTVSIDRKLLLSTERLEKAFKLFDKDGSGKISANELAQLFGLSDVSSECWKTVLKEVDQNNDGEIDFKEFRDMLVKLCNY

SMILES	growth inhibition [1]	inhibition [2]	inhibition [3]	growth inhibition [4]	outcome [5]	outcome [6]	outcome [7]	outcome [8]
Cn1nc2ccc3ccccc3c2nc1=N	85% (active)	100% (active)	-4%	91% (active)	inactive	inactive	inactive	inactive
CN1CCN(c2cc3c(Nc4ccc5c(cnn5Cc5ccccc5)c4)ncnc3cn2)CC1	35%	9%	5%	88% (active)	inactive	inactive	inactive	inactive
c1ccc2c(NCCCCCCCCCNc3ccnc4ccccc34)ccnc2c1	100% (active)	57% (active)	-3%	101% (active)	inactive	inactive	inactive	inactive
O=C(Cn1c(CCc2cccc(F)c2F)nc(=O)c2ccccc21)N(Cc1ccc(-c2ccc(C(F)(F)F)cc2)cc1)C1CCN(C2=NCCS2)CC1	85% (active)	62% (active)	3%	81% (active)	inactive	inactive	inactive	inactive
Cc1ccccc1C1CCN(C2CCC(NC(=O)c3ccc(-c4cccc(C(F)(F)F)c4)o3)CC2)CC1 (stereo not given)	101% (active)	56% (active)	-2%	99% (active)	inactive	inactive	inactive	inactive
COC(=O)C(c1ccc(NC(=O)[C@H](CC(C)C)NC(=O)OC(C)(C)C)cc1)c1ccc(NC(=O)[C@H](CC(C)C)NC(=O)OC(C)(C)C)cc1	42%	0%	2%	94% (active)	inactive	inactive	inactive	inactive
CCNc1cc(C)nc(Nc2ccc(NC(=O)c3c(F)cccc3Cl)cc2)n1	89% (active)	49%	-4%	102% (active)	inactive	inactive	inactive	inactive
Cc1nc2ccc3ccc(CNc4ccc5c(c4)CN([C@@H](CCC(=O)O)C(=O)O)C5=O)cc3c2c(=O)[nH]1	95% (active)	41%	2%	94% (active)	inactive	inactive	inactive	inactive
CCN(CC)CCN(Cc1ccc(-c2ccc(C(F)(F)F)cc2)cc1)C(=O)Cn1cc(Cc2cnn(C)c2)c(=O)nc1/C=C/c1ccc(F)cc1	91% (active)	6%	3%	96% (active)	inactive	inactive	inactive	inactive
Cc1cccc(C(=O)Nc2ccnc(N3CCC(N(C)Cc4ccc(C#N)cc4)CC3)c2)c1	6%	12%	-4%	94% (active)	inactive	inactive	inactive	inactive
CC(C)CCNc1nc(NCCCc2ccccc2)c2cc(O)ccc2n1	95% (active)	14%	-1%	101% (active)	inactive	inactive	inactive	inactive
COc1ccccc1-c1nc2nc(N)nc(N)c2nc1-c1ccccc1OC	1%	27%	1%	84% (active)	inactive	inactive	inactive	inactive
COc1ccc(CNCCCCCCNCc2ccc(OC)c3ccccc23)c2ccccc12	49%	100% (active)	-5%	102% (active)	inactive	inactive	inactive	inactive
O=C(NCCCCN1CCC(c2ccc3c(c2OCCN2CCCC2)CCCC3)CC1)c1ccc(-c2ccc(C(F)(F)F)cc2)cc1	81% (active)	25%	-6%	100% (active)	inactive	inactive	inactive	inactive
Oc1ccc(CCCc2cc(Oc3c(I)cc(CCc4ncc[nH]4)cc3I)ccc2O)cc1	7%	26%	-9%	95% (active)	inactive	inactive	inactive	inactive
CCN(CC)CCN(Cc1ccc(-c2ccc(C(F)(F)F)cc2)cc1)C(=O)Cn1c(CCc2cccc(F)c2F)nc(=O)c2ccccc21	60% (active)	49%	-3%	97% (active)	inactive	inactive	inactive	inactive
O=C(Nc1cccc(C(F)(F)F)c1)c1cccc(S(=O)(=O)NCC2CCCN(CC3CCCCC3)C2)c1 (stereo not given)	11%	17%	-1%	99% (active)	inactive	inactive	inactive	inactive
CC(C)CNCc1ccc(-c2cccc(-c3nc4ccccc4[nH]3)c2)cc1	98% (active)	53% (active)	-5%	99% (active)	inactive	inactive	inactive	inactive
Fc1ccc2cc(C=Cc3ccncc3)[nH]c2c1	89% (active)	-10%	0%	100% (active)	inactive	inactive	inactive	inactive
Cc1cc(CNCCCCCCNCc2cccc([N+](=O)[O-])c2)ccc1O	-1%	13%	-8%	90% (active)	inactive	inactive	inactive	inactive
